A number with no mark means an inactive call. Active and inactive are the calls of the source. Calls follow the shape of the dose curve; as a rule, active = well fitted cell-killing curve with a large enough effect; inconclusive = small, poorly fitted or top-dose-only effect, or effect the other way; inactive = flat fitted curve, though single readings scatter.
Test: MultiTox-Fluor Cytotoxicity Assay - LYMP1-003 - Dead Cells (AID 961);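 also: cells exposed to compound for 16 h at 37 °C; nearly all actives have a fitted effect of over 70% in size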;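 as to cytotoxicity (dead cells): 0% = DMSO and 100% = tetraoctylammonium bromide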
Conditions: LYMP1-003 lymphoblastoid cells, dead-cell protease fluorescence; series mostly up to 92.2 µM; cytotoxicity (dead cells): at the top concentration
Source text: NIH Chemical Genomics Center [NCGC]
NIH Molecular Libraries Screening Centers Network [MLSCN]
National Institutes of Environmental Health Sciences [NIEHS]
National Toxicology Program [NTP]
We have developed a 1536-well cell-based assay for quantitative high throughput screening (qHTS) against a number of cell lines to determine in vitro cytotoxicity of small molecules. This particular assay uses a human lymphoblastoid cell line (LYMP1-003) purchased from Coriell Institute.
NCGC Assay Protocol Summary:
The MultiTox-Fluor Cytotoxicity Assay (Promega) is a homogeneous method to simultaneously measure the relative number of live and dead cells in culture by detecting changes in cell membrane integrity. There are two fluorogenic peptide substrates in the assay reagent. Viable cells are determined when the cell-permeant substrate (GF-AFC) enters the cell and is cleaved by protease from live cells resulting in liberated fluorophore. This live-cell protease activity restricted to viable cells is proportional to cell number. The dead cells are determined by using fluorogenic cell-impermeant peptide substrate (bis-AAF-R110) which cleaved by dead cell proteases leaking from damaged cell membrane.
Using the MultiTox-Fluor Cytotoxicity Assay, the relative number of dead cells was measured in the lymphoblastoid cell line with complete culture medium following compound treatment for 16 hours. The assay was performed in opaque black Kalypsys 1536-well plates. In the screen, tetraoctylammonium bromide was used as positive control. Library compounds were measured for their ability to cause acute toxicity in the cell line, as reflected by an increase in dead cell protease activity, in a concentration-dependent manner. Data were normalized to the controls for basal activity (DMSO only) and 100% stimulation (15 uM tetraoctylammonium bromide). AC50 values were determined from concentration-response data modeled with the standard Hill equation.
qHTS protocol for MultiTox-Fluor Cytotoxicity assay
[Step] [Parameter] [Value] [Description]
1. Reagent; 5 uL; 2500 lymphoblastoid cells/well
2. Time; 5 hr; 37 C incubation
4. Controls; 23 nL; Tetraoctylammonium bromide 6.4pM to 92 uM
5. Time; 16 hr; 37 C incubation
6. Reagent; 5 uL; MuliTox-Fluor Assay reagent
7. Time; 60 min; Room Temperature
8. Detection; dead-cell fluorescence (Ex/Em=485/520); EnVision plate reader
Keywords: cytotoxicity, lymphoblastoid cell line, fluorescence, NTPHTS, NTPHTS_NCGC, NIEHS, EPA, DSSTox, MLSMR, MLSCN, NIH Roadmap, qHTS, NCGC
Potency is read from the fitted curve at half-maximal effect.

SMILES | Potency | cytotoxicity (dead cells) [%]
CC1=C(/C=C/C(C)=C/C=C/C(C)=C\C=O)C(C)(C)CCC1 | 31.6 µM (active) | –
CCOc1ccc(NC(C)=O)cc1N | – | -17.8
c1ccc2c(c1)Oc1ccccc1S2 | – | -1.1
Cc1cccc(C)c1[N+](=O)[O-] | – | -9.46
NC(=O)c1ccccc1[N+](=O)[O-] | – | -15.6
C(=C/c1ccccc1)/c1ccccc1 | – | -11.1
O=C(O)/C=C/C(=O)O | – | -13.3
C=C(C)C(=O)OCC(C)O (stereo not given) | – | -5.1
O=C1OC(=O)c2cc([N+](=O)[O-])ccc21 | – | 0.0608
Cc1ccc(C)c([N+](=O)[O-])c1 | – | -0.639
O=Cc1cccc(Br)c1 | – | 4.63
CC(C)C(C)C | – | -2.11
CCCCCCCN | – | -3.32
CC(=O)CCc1ccccc1 | – | -17.8
CNc1ccccc1 | – | -11.4
O=[N+]([O-])c1ccccc1CCO | – | 2.09
Clc1cc(Cl)cc(Cl)c1 | – | -5.68
CC(=C/C=C/C(C)=C/C=C/C=C(C)/C=C/C=C(C)/C=C/C(=O)O)/C=C/C(=O)O | – | -8.95
CCCC(C)CO (stereo not given) | – | -3.15
CCCCCCCCCCCCC1CO1 (stereo not given) | – | -3.13

SMILES | Potency | cytotoxicity (dead cells) [%]
CCC(C)(C)C(=O)O | – | 0.197
Nc1nc(CC(=O)O)cs1 | – | -6.07
CC(C)=CCl | – | -12
Cc1cc(C)cc(N)c1 | – | -8.78
Nc1nc(-c2ccccc2)cs1 | – | 3.73
CCCCCO | – | -3.29
CCc1ccccc1O | – | -11.2
COC(=O)CCC(=O)OC | – | -7.02
BrC(Br)C(Br)Br | – | -5.14
Cc1ccc(Br)cc1 | – | 1.02
BrC/C=C/CBr | – | -4.68
CC(=O)Nc1ccc(C)cc1 | – | 14.8
Cc1ccccc1C#N | – | -13.1
CCOC(C)(C)C | – | -8.25
O=C(O)c1c(Cl)cccc1Cl | – | -20.8
Cc1cc(C)cc(O)c1 | – | 0.0345
O=C(O)CCSSCCC(=O)O | – | -0.298
O=[N+]([O-])c1ccc(Cl)cc1Cl | – | -12.7
CCN(C(=O)N(CC)c1ccccc1)c1ccccc1 | – | 11
CCOc1ccccc1N | – | -9.6
